# Results taken from PubChem BioAssay AID651551 (Sanford-Burnham Center for Chemical Genomics, 2012).
# Target: PEG-3 (UniProt Q6IN02)
# Test: GAPDH versus PEG-3 reporter suppression – cell-based, luminescence, counter-screen for PEG-3 promoter inhibitor project, SAR follow-up (AID 651551)
# Settings: HeLa PEG-Prom / GAPDH luciferase reporter, 6 or 24 h, run 1, 6 h; at 99 µM (top of the series)
row,SMILES,inhibition % (higher = more inhibition)
1,Cc1nc(NC(=O)c2ccccc2)sc1-c1csc(Nc2cccc(Cl)c2C)n1,37.4%
2,CCCn1nc(C(=O)Nc2nc3ccccc3s2)c2ccccc2c1=O,38.9%
3,Cc1nc(NC(=O)c2ccccc2)sc1-c1csc(Nc2ccccc2)n1,23.9%
4,Cc1cc(NC(=O)c2cccc(C)c2C)n(-c2nc3ccccc3[nH]2)n1,20.4%
5,COCCCNC(=O)c1ccc(Cn2c(=O)c3ccccc3n(Cc3ccccc3C#N)c2=O)cc1,43.4%
6,COc1ccc(Cl)cc1Nc1nc(-c2sc(NC(=O)c3ccccc3)nc2C)cs1,49.3%
7,Cc1cc(NC(=O)c2ccccc2C(F)(F)F)n(-c2nc3ccccc3[nH]2)n1,92.7%
8,COc1ccc(-n2nc(C(=O)NCC(=O)Nc3ccc(OC)c(OC)c3)c3ccccc3c2=O)cc1,23.9%
9,COc1ccc(-n2nc(C(=O)NCC(=O)Nc3cccc(OC)c3)c3ccccc3c2=O)cc1,-7.42%
10,Cc1nc(NC(=O)c2ccccc2)sc1-c1csc(Nc2ccccc2Cl)n1,-1.45%
11,CCCn1nc(C(=O)Nc2nc(-c3ccccn3)cs2)c2ccccc2c1=O,25.9%
12,O=C(Nc1nc2ccccc2s1)c1nn(-c2ccccc2)c(=O)c2ccccc12,-4.43%
13,CCn1nc(C(=O)Nc2nc(-c3ccccn3)cs2)c2ccccc2c1=O,26.9%
14,CCn1cc(C(=O)NCc2ccco2)c(=O)c2cc(S(=O)(=O)N3CCCC3)ccc21,19.5%
15,Cc1cc(NC(=O)c2ccccc2)n(-c2nc3ccccc3[nH]2)n1,14.9%
16,Cc1cc(NC(=O)c2ccccc2)n(-c2nc3ccccc3n2C)n1,48.1%
17,O=C(Nc1nccs1)c1nn(-c2ccccc2)c(=O)c2ccccc12,37.4%
